IL-1B inflam inh: qHTS for Inhibitors of Inflammasome Signaling: IL-1-beta AlphaLISA Primary Screen. THP-1 LPS/ATP IL-1B secretion, AlphaLISA, 16 h; active compounds read low. activity change, % at 57.5 µM. actives 4.7% (n = 360,000). AID 743279, 2014; in the data active means activity change below about -50%; inconclusive means mostly about -30% to -49%; further: on the % scale 0 is the no-effect control and ±100 the full control effect
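THP-1 cells pretreated 1 hr with compounds (up to 57.5 uM final), then stimulated with LPS (250 ng/mL final) plus ATP (1.25 mM final); secreted IL-1B measured by AlphaLISA after 16 hr, decreased signal indicating inhibition.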
SW480 rerep: A quantitative high throughput screen for small molecules that induce DNA re-replication in SW480 colon adenocarcinoma cells; SW480 DNA re-replication, Hoechst DNA content imaging, 48 h; Potency, µM (series often up to 46.1 µM), without a hit: at the top dose re-replication activation, hits mostly activators; actives 1.8% (n = 340,000); AID 624297, 2012; further: potency means the concentration at half of the fitted maximal effect; % of control where 0% means no effect; nearly all actives have a fitted effect of over 55% in size
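DNA re-replication was detected as more nuclei of elevated Hoechst intensity after 48 hr exposure to compound (23 nL pinned per well of 250 cells).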
MCF10A rereplic: A quantitative high throughput screen for small molecules that induce DNA re-replication in MCF 10a normal breast cells; actives 2.9% (n = 350,000); MCF 10A DNA re-replication, Hoechst nuclear intensity, 48 h; Potency, µM (series often up to 46.1 µM), for inactives: at the top dose activity, positive = re-replication, usual class: activators; further: potency means the concentration at half of the fitted maximal effect; % of control where 0% means no effect; nearly all actives have a fitted effect of over 50% in size
KB-V1 MDR tox: qHTS assay for MDR1-selective chemotherapeutics: Primary screen using the drug-selected MDR subline cells KB-V1; KB-V1 MDR cells viability, CellTiter-Glo, 72 h; Potency, µM (series often up to 46.1 µM), usual class: cytotoxic; actives 3.4% (n = 400,000); AID 1347076, 2019; further: potency means the concentration at half of the fitted maximal effect; on the % scale 0 is the no-effect control and ±100 the full control effect; nearly all actives have a fitted effect of over 60% in size
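qHTS viability screen in drug-selected KB-V1 MDR cells: 72 h compound treatment at 37 degrees C, ATP luminescence end point.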
KB-3-1 tox: qHTS assay for MDR1-selective chemotherapeutics: Primary screen using the parental adenocarcinoma cell KB-3-1; actives 1.4% (n = 400,000); AID 1347075, 2019; KB-3-1 viability, CellTiter-Glo ATP luminescence, 72 h; Potency, µM (highest dose often 46.1 µM), actives largely listed as cytotoxic; further: potency means the concentration at half of the fitted maximal effect; on the % scale 0 is the no-effect control and ±100 the full control effect; nearly all actives have a fitted effect of over 60% in size
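Cytotoxicity measured as CellTiter-Glo luminescence after 72 h at 37 C. Compound titrations were pinned onto drug-naive KB-3-1 parental adenocarcinoma cells grown in DMEM with 10% FBS, and normalized data fitted to concentration-response curves.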
Starred values were filed as active, the others as inactive; i = inactive; u = inconclusive; x = not tested or not shown. Rows were chosen to be rich in hits. Some 9.9% of all compounds tested hit in one or more screens of this group. Unless noted, the call rests on the fitted dose curve; in most records, active means well fitted curve in the direction sought with a large enough effect; inconclusive means small, poorly fitted or top-dose-only effect, or another doubt; inactive means no such curve, though single readings can be large; an effect the other way counts as inactive or inconclusive.

SMILES | IL-1B inflam inh | SW480 rerep | MCF10A rereplic | KB-V1 MDR tox | KB-3-1 tox
c1ccc(N2CCN(Cc3ccc4c(c3)OCO4)CC2)nc1 | -16 | 5% | -6% | i | i
Cc1cc(NC(=O)c2c(C)noc2C)no1 | 20 | u | 16µM* | i | i
Cc1ccc(C)c(S(=O)(=O)/N=C2\C=C(NS(=O)(=O)c3ccccc3)C(=O)c3ccccc32)c1 | 42 | u | u | i | u
Cc1cccc(N2CCN(C(=O)C3CCC(CNS(=O)(=O)c4ccc(Br)s4)CC3)CC2)c1C (stereo not drawn) | x | x | x | i | i
COc1ccc(-c2c(C)nn(Cc3ccccc3)c2N)cc1 | -3 | 25% | 1% | 21µM* | i
COc1ccc(C2C(C#N)=C(N)Oc3cc(N)ccc32)cc1 (stereo not drawn) | -3 | -9% | 14% | i | i
CCc1ccc(Oc2ncnc(N)c2[N+](=O)[O-])cc1 | -86* | 17% | 18% | i | i
NS(=O)(=O)c1ccc(N2N=C(c3ccccc3)CC2c2ccccc2)cc1 (stereo not drawn) | -52* | 13µM* | 8.2µM* | u | u
COc1ccc(NC(=S)/N=C(\N)Nc2nc(C)c3ccccc3n2)cc1 | -7 | -50% | u | u | i
COc1ccc(-n2ncc3c2CC(C)(C)CC3NC(=O)c2cn[nH]c2)cc1 (stereo not drawn) | -17 | 1% | 0% | i | i
O=C(NCCSCc1c(F)cccc1Cl)Nc1ccccc1 | -75* | 2% | u | i | i
CCc1ccccc1N(C)C(=O)Cc1c(C(=O)O)c(C)cn1C | x | x | x | i | i
CC(C)N(C(C)C)S(=O)(=O)c1ccc(Cl)nc1 | 0 | u | -7% | i | i
COc1ccc2c(c1)CC=C1C2CCC2(C)C(=O)C(=NO)CC12 (stereo not drawn) | -88* | u | u | i | u
CCc1nnc(NC(=O)c2cccc(S(=O)(=O)N(C)c3ccccc3)c2)s1 | -3 | 5% | 6% | i | i
Oc1ccccc1-c1nnc2n1CCCCC2 | 0 | -4% | -5% | i | i
CCN(CC(=O)NCc1cccs1)C(=O)CCCOc1ccc(C(C)(C)C)cc1 | -9 | -1% | 16% | 21µM* | u
O=C1NC(=S)NC1=Cc1ccc(O)cc1 | -1 | -20% | -19% | i | i
CCc1ccccc1NC(=S)/N=C(\N)Nc1nc(C)c2cc(C)ccc2n1 | -101* | 21µM* | u | 6.5µM* | u
Cc1ccc(S(=O)(=O)N2CCN(c3nccnc3C#N)CC2)cc1 | -16 | 0% | 2% | i | i
CC1=C(CC/C(C)=N/NC(N)=S)C(C)(C)CCC1 | -3 | 11µM* | 13µM* | i | u
CN(C)c1nc2c(c(=O)[nH]c(=O)n2C)n1Cc1ccccc1Br | 33 | -4% | 4% | 21µM* | u
CC(C)Cn1nc(NC(=O)c2cccs2)c2cc3ccccc3nc21 | 0 | 16µM* | u | i | i
NC(=O)CSc1nnc(-c2cccs2)n1Cc1ccco1 | 3 | -27% | 0% | u | i
CCC(=O)N1CCc2cc(S(=O)(=O)NC(CC(C)C)C(=O)Nc3ccc(CC)cc3)ccc21 (stereo not drawn) | x | x | x | i | i
SMILES | IL-1B inflam inh | SW480 rerep | MCF10A rereplic | KB-V1 MDR tox | KB-3-1 tox
COc1ccc(C(=O)Nc2cc(C)c(O)c(-c3nc4ccccc4s3)c2)cc1OC | x | x | x | i | u
Cc1oc(-c2cccs2)nc1CN1CCC(CO)(CCOc2ccccc2)CC1 | -83* | u | u | u | i
CCN1C/C(=C\c2cccc([N+](=O)[O-])c2)C(=O)/C(=C/c2cccc([N+](=O)[O-])c2)C1 | -104* | 0.58µM* | 2.6µM* | u | 0.92µM*
O=C(O)c1ccc(C(=O)c2cc([N+](=O)[O-])cc([N+](=O)[O-])c2)cc1 | 4 | -1% | 7% | i | i
O=c1c2sc3nc(N4CCOCC4)c4c(c3c2ncn1-c1ccccc1)CCCC4 | -60* | -3% | 15% | u | i
COc1ccc(-c2[nH]ncc2CN2CCC(O)(c3ccc(Cl)cc3)CC2)cc1 | -59* | -4% | 2% | u | i
COc1ccc(-c2cn(CC[C@@H]3CC[C@H](NC(=O)Cc4ccccn4)[C@@H](CO)O3)nn2)cc1 | -17 | x | x | i | i
COc1ccccc1N1CCN(C(=O)c2ccc(Cl)c(S(=O)(=O)NCc3ccco3)c2)CC1 | -6 | u | u | 13µM* | 7.1µM*
CCCN1Cc2cccc(C(=O)Nc3ccc(C(C)=O)cc3)c2C1=O | x | x | x | u | i
O=C(CCc1ccc(S(=O)(=O)N2CCOCC2)cc1)Nc1ccc(F)cc1[N+](=O)[O-] | -4 | -4% | 8% | x | x
Cn1c(CCc2nc3ccccc3[nH]2)nnc1SCC#N | 0 | 1% | 10% | i | u
O=C(/C=C/c1ccc(-c2ccccc2[N+](=O)[O-])o1)c1ccc(Br)cc1 | -66* | u | u | i | i
Cc1ccc(S(=O)(=O)N2CCCC2)cc1C(=O)NCCOc1ccccc1 | 8 | -14% | 2% | i | i
COc1ccccc1-c1cc(NC=O)c2ncc(-c3cccc(C(=O)N(C)C)c3)n2c1 | 19 | x | x | u | u
CCN(CC)c1ccc(NC(=O)c2ccc(S(=O)(=O)N3CCOCC3)cc2)cc1 | -51* | 8% | u | i | i
CCCCC1C(=O)N(c2ccccc2)N(c2ccc(O)cc2)C1=O (stereo not drawn) | -109* | u | u | i | i
NNC(=O)c1ccc(COc2cccc3ccccc23)cc1 | 24 | -4% | -3% | i | i
O=C1N/C(=C/c2ccc(N3CCCC3)cc2)C(=O)N1c1ccccc1 | 3 | u | u | i | i
CCCCSCCCNC(=O)c1cn(C)c2ccc(S(=O)(=O)N3CCCCC3)cc2c1=O | x | x | x | i | i
COc1ccc(C(=O)NCCCn2nc(C)cc2C)cc1S(=O)(=O)N1CCOCC1 | 10 | 2% | u | i | i
CC(=O)N1CCc2cc(S(=O)(=O)NCCC(=O)N3CCc4ccccc4C3)ccc21 | 47 | 0% | 2% | 23µM* | u

Source: PubChem
